# In the supplement of paper PMC8728848:
# This is one part of a sample in which the strongest signals are shown more often than they occur.
# Key:
# Experiment in all cases: glycan array binding signal (z-score within array); higher = stronger binding
# Details in all cases: glycan notation: IUPAC condensed, linker removed
# Fuc(a1-2)Gal = target: Fuc(a1-2)Gal
# How it was run: (§1)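 From the Consortium for Functional Glycomics database, 3228 arrays were curated, keeping only those whose protein sequence was available. Binding is given as a within-array Z-score averaged across arrays sharing a protein sequence and across linkers. Negative Z-scores can be read as non-binding.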
# [1] = target: Fuc(a1-2)Gal(b1-3)GlcNAc(b1-2)Man(a1-3)[Fuc(a1-2)Gal(b1-3)GlcNAc(b1-2)Man(a1-6)]Man(b1-4)GlcNAc(b1-4)GlcNAc
# How it was run: as §1
# [2] = target: Fuc(a1-2)Gal(b1-3)GlcNAc(b1-3)[Neu5Ac(a2-6)Gal(b1-4)GlcNAc(b1-6)]Gal(b1-4)Glc
# How it was run: as §1
# Fuc(a1-2)Gal(b1-4)Glc = target: Fuc(a1-2)Gal(b1-4)Glc
# How it was run: as §1
# [3] = target: Fuc(a1-2)Gal(b1-4)GlcNAc(b1-2)Man
# How it was run: as §1
# [4] = target: Fuc(a1-2)[Gal(a1-3)]Gal(b1-4)GlcNAc
# How it was run: as §1
# [5] = target: Fuc(a1-2)[Gal(a1-3)]Gal(b1-4)GlcNAc(b1-2)Man(a1-3)[Fuc(a1-2)[Gal(a1-3)]Gal(b1-4)GlcNAc(b1-2)Man(a1-6)]Man(b1-4)GlcNAc(b1-4)GlcNAc
# How it was run: as §1
# [6] = target: Fuc(a1-2)[Gal(a1-3)]Gal(b1-4)[Fuc(a1-3)]GlcNAc
# How it was run: as §1
# [7] = target: Fuc(a1-2)[GalNAc(a1-3)]Gal(b1-3)GlcNAc(b1-6)GalNAc
# How it was run: as §1
# [8] = target: Fuc(a1-3)[Gal(b1-4)]GlcNAc(b1-6)GalNAc
# How it was run: as §1
# [9] = target: Gal(a1-3)Gal(b1-3)[Fuc(a1-4)]GlcNAc(b1-2)Man(a1-3)[Gal(a1-3)Gal(b1-3)[Fuc(a1-4)]GlcNAc(b1-2)Man(a1-6)]Man(b1-4)GlcNAc(b1-4)GlcNAc
# How it was run: as §1
# [10] = target: Gal(a1-3)Gal(b1-4)GlcNAc(b1-2)Man
# How it was run: as §1
# Gal(a1-3)GalNAc = target: Gal(a1-3)GalNAc
# How it was run: as §1
# Gal(b1-2)Gal = target: Gal(b1-2)Gal
# How it was run: as §1
# [11] = target: Gal(b1-3)GlcNAc(b1-6)Gal(b1-4)GlcNAc
# How it was run: as §1
# [12] = target: Gal(b1-4)GlcNAc(b1-2)Man(a1-3)[Man(a1-6)]Man(b1-4)GlcNAc(b1-4)GlcNAc
# How it was run: as §1
# [13] = target: Gal(b1-4)GlcNAc(b1-3)Gal(b1-3)GalNAc
# How it was run: as §1
# [14] = target: Gal(b1-4)GlcNAc(b1-3)Gal(b1-4)GlcNAc(b1-2)[Gal(b1-4)GlcNAc(b1-3)Gal(b1-4)GlcNAc(b1-6)]Man(a1-6)[Gal(b1-4)GlcNAc(b1-3)Gal(b1-4)GlcNAc(b1-2)Man(a1-3)]Man(b1-4)GlcNAc(b1-4)[Fuc(a1-6)]GlcNAc
# How it was run: as §1
# [15] = target: Gal(b1-4)GlcNAc(b1-3)Gal(b1-4)GlcNAc(b1-3)Gal(b1-4)GlcNAc(b1-3)Gal(b1-4)GlcNAc(b1-2)Man(a1-3)[Gal(b1-4)GlcNAc(b1-3)Gal(b1-4)GlcNAc(b1-3)Gal(b1-4)GlcNAc(b1-3)Gal(b1-4)GlcNAc(b1-2)Man(a1-6)]Man(b1-4)GlcNAc(b1-4)[Fuc(a1-6)]GlcNAc
# How it was run: as §1
# [16] = target: Gal(b1-4)GlcNAc(b1-3)Gal(b1-4)GlcNAc(b1-3)Gal(b1-4)GlcNAc(b1-3)Gal(b1-4)GlcNAc(b1-3)Gal(b1-4)GlcNAc(b1-2)Man(a1-3)[Gal(b1-4)GlcNAc(b1-3)Gal(b1-4)GlcNAc(b1-3)Gal(b1-4)GlcNAc(b1-3)Gal(b1-4)GlcNAc(b1-3)Gal(b1-4)GlcNAc(b1-2)Man(a1-6)]Man(b1-4)GlcNAc(b1-4)[Fuc(a1-6)]GlcNAc
# How it was run: as §1
# [17] = target: Gal(b1-4)GlcNAc(b1-3)[GlcNAc(b1-6)]Gal(b1-4)GlcNAc
# How it was run: as §1
# Gal6S(b1-4)Glc6S = target: Gal6S(b1-4)Glc6S
# How it was run: as §1
# [18] = target: GalNAc(b1-4)GlcNAc(b1-3)GalNAc(b1-4)GlcNAc
# How it was run: as §1
# [19] = target: GlcNAc(a1-3)Gal(b1-4)GlcNAc
# How it was run: as §1
# [20] = target: GlcNAc(a1-6)Gal(b1-4)GlcNAc
# How it was run: as §1
# [21] = target: GlcNAc(b1-2)[GlcNAc(b1-6)]Man(a1-6)[GlcNAc(b1-2)Man(a1-3)]Man(b1-4)GlcNAc(b1-4)GlcNAc
# How it was run: as §1
# [22] = target: GlcNAc(b1-3)Gal(b1-4)GlcNAc(b1-2)Man(a1-3)[GlcNAc(b1-3)Gal(b1-4)GlcNAc(b1-2)Man(a1-6)]Man(b1-4)GlcNAc(b1-4)[Fuc(a1-6)]GlcNAc
# How it was run: as §1
# GlcNAc(b1-3)GalNAc = target: GlcNAc(b1-3)GalNAc
# How it was run: as §1
# [23] = target: Kdn(a2-3)Gal(b1-4)[Fuc(a1-3)]GlcNAc
# How it was run: as §1
# [24] = target: Neu5Ac(a2-3)Gal(b1-3)GlcNAc
# How it was run: as §1
# [25] = target: Neu5Ac(a2-3)Gal(b1-3)GlcNAc(b1-2)Man
# How it was run: as §1
# [26] = target: Neu5Ac(a2-3)Gal(b1-4)GlcNAc(b1-2)[Neu5Ac(a2-3)Gal(b1-4)GlcNAc(b1-6)]Man(a1-6)[Neu5Ac(a2-3)Gal(b1-4)GlcNAc(b1-2)Man(a1-3)][GlcNAc(b1-4)]Man(b1-4)GlcNAc(b1-4)GlcNAc
# How it was run: as §1
# [27] = target: Neu5Ac(a2-3)Gal(b1-4)GlcNAc(b1-3)Gal(b1-4)GlcNAc(b1-3)Gal(b1-4)GlcNAc(b1-2)Man(a1-3)[Neu5Ac(a2-3)Gal(b1-4)GlcNAc(b1-3)Gal(b1-4)GlcNAc(b1-3)Gal(b1-4)GlcNAc(b1-2)Man(a1-6)]GalNAc
# How it was run: as §1
# [28] = target: Neu5Ac(a2-3)Gal(b1-4)[Fuc(a1-3)]GlcNAc6S
# How it was run: as §1
# [29] = target: Neu5Ac(a2-6)Gal(b1-4)GlcNAc(b1-2)Man(a1-3)[Neu5Ac(a2-3)Gal(b1-4)GlcNAc(b1-2)Man(a1-6)]Man(b1-4)GlcNAc(b1-4)GlcNAc
# How it was run: as §1
# Neu5Ac(a2-8)Neu5Ac = target: Neu5Ac(a2-8)Neu5Ac
# How it was run: as §1
# [30] = target: Neu5Ac(a2-8)Neu5Ac(a2-3)Gal(b1-4)Glc
# How it was run: as §1
# Neu5Ac(b2-6)GalNAc = target: Neu5Ac(b2-6)GalNAc
# How it was run: as §1
# Neu5Gc(a2-6)GalNAc = target: Neu5Gc(a2-6)GalNAc
# How it was run: as §1
binder,measurement,setting,value
Loc1 (Escherichia coli) (protein) APCALTNVGEQRGTYILKPLSMKGNLTAEKIENTGNIIECTDLQETTNAIKVHFLTQNALKFKVGSRHYIINFPFEYDGKKIELPGKSSYNLEEMLSAINFTIPYSIASVSDSSNTADIFPGTPFPLLFEIEVSSCTGNNTNCNSVRFNYNLNTILQVNLMTHHHHHH,glycan array binding signal (z-score),Fuc(a1-2)Gal,0.363
same,glycan array binding signal (z-score),[1],-1.09
same,glycan array binding signal (z-score),[2],-0.102
same,glycan array binding signal (z-score),Fuc(a1-2)Gal(b1-4)Glc,-0.622
same,glycan array binding signal (z-score),[3],-0.607
same,glycan array binding signal (z-score),[4],2
same,glycan array binding signal (z-score),[5],1.97
same,glycan array binding signal (z-score),[6],-0.548
same,glycan array binding signal (z-score),[7],-0.51
same,glycan array binding signal (z-score),[8],3.45
same,glycan array binding signal (z-score),[9],-0.81
same,glycan array binding signal (z-score),[10],0.198
same,glycan array binding signal (z-score),Gal(a1-3)GalNAc,7.25
same,glycan array binding signal (z-score),Gal(b1-2)Gal,1.18
same,glycan array binding signal (z-score),[11],0.216
same,glycan array binding signal (z-score),[12],-0.747
same,glycan array binding signal (z-score),[13],0.355
same,glycan array binding signal (z-score),[14],2.29
same,glycan array binding signal (z-score),[15],2.43
same,glycan array binding signal (z-score),[16],1.98
same,glycan array binding signal (z-score),[17],-0.48
same,glycan array binding signal (z-score),Gal6S(b1-4)Glc6S,0.298
same,glycan array binding signal (z-score),[18],0.68
same,glycan array binding signal (z-score),[19],-0.527
same,glycan array binding signal (z-score),[20],2.41
same,glycan array binding signal (z-score),[21],3.01
same,glycan array binding signal (z-score),[22],0.259
same,glycan array binding signal (z-score),GlcNAc(b1-3)GalNAc,-0.454
same,glycan array binding signal (z-score),[23],-0.405
same,glycan array binding signal (z-score),[24],-0.838
same,glycan array binding signal (z-score),[25],-0.478
same,glycan array binding signal (z-score),[26],-0.322
same,glycan array binding signal (z-score),[27],2.75
same,glycan array binding signal (z-score),[28],0.57
same,glycan array binding signal (z-score),[29],0.21
same,glycan array binding signal (z-score),Neu5Ac(a2-8)Neu5Ac,0.04
same,glycan array binding signal (z-score),[30],8.5
same,glycan array binding signal (z-score),Neu5Ac(b2-6)GalNAc,-0.643
same,glycan array binding signal (z-score),Neu5Gc(a2-6)GalNAc,0.381
